From PubChem BioAssay AID1566 (Sanford-Burnham Center for Chemical Genomics, 2009)
Where “and” joins values, the source holds several entries; their conditions need not be identical. Equal values may be shown once. The campaign covered roughly 290,000 compounds. About 1,800 (0.62%) were called active. The sample holds actives, similar compounds and a random draw of the others, so the mix is not that of the screen. Values without a mark were called inactive. Cut-off read from the data, not from the text of the source: active = inhibition above about 50%; inactive = the rest.

Assay: inhibition of NOD2-driven NF-kB reporter – cell-based, luminescence, uHTS, HEK293 (AID 1566)
Conditions: HEK293 NOD2/NF-kB luciferase reporter, at 4 µM, active compounds read high
Molecule `C=CCNC(=O)NC(=O)Cn1c(=O)c2c(ncn2CC)n(Cc2ccccc2)c1=O` has an inhibition of 17.8%. With `N#Cc1ccccc1NC(=O)C1SC(=Nc2ccccc2)C(C(=O)Nc2ccc(Cl)cc2)=C1N` (configuration not stated) the inhibition was 50.7% (active). For `Cc1ccc(-n2c(C)cc(/C=N/NC(=O)c3ccncc3)c2C)c(C)c1`, the inhibition was 7%. `COc1ccc(-n2c(-c3ccc(C)cc3)n[nH]c2=S)cc1` gave an inhibition of -6.4%. With `O=C(Nc1ccccc1)C1COc2ccccc2O1` (configuration not stated) the inhibition was -18.8%. Work on `OC(c1cccc(Cl)c1)c1nccc2ccccc12` (configuration not stated) yielded an inhibition of 2.5%. In the case of `Cc1nc2cc(-c3ccccc3)sc2c(=O)n1N`, the inhibition is reported as 54.8% (active). Work on `O=S(=O)(Nc1cccc(-c2cn3cccnc3n2)c1)c1ccc(F)cc1` yielded an inhibition of 0.9%. In the case of `C=CCn1c(SCc2ccc(Cl)cc2)nc2cc(C(=O)N3CCC(C(N)=O)CC3)ccc2c1=O`, the inhibition is reported as 1.8%. `O=C(O)c1cc(N/N=C/c2ccc3c(c2)OCO3)ccc1Cl` gave an inhibition of -118%. For `CN1CCN(CC(=O)Nc2ccccc2Oc2ccccc2)CC1`, the inhibition was 15.7%. For `COc1ccc(N(CC(=O)Nc2ccc(C)c(C)c2)C2=NC3CS(=O)(=O)CC3S2)cc1` (configuration not stated), the inhibition was 10.8%. In the case of `O=C(CNC(=S)N(CCCN1CCOCC1)Cc1cccs1)N1CCCCCC1`, the inhibition is reported as -0.9%. With `CC(C)(C)C(=O)Nc1cc2nn(-c3ccccc3)nc2cc1Cl` the inhibition was 76.2% (active). Work on `COC(=O)c1ccc(NC(=O)c2ccc3nsnc3c2)cc1` yielded an inhibition of -7.1%. `COc1ccc(-n2cnnc2SCC(=O)c2ccc(S(=O)(=O)N3CCOCC3)cc2)cc1` gave an inhibition of 2.6%. In the case of `CCn1c(SCC(=O)Nc2nc(-c3ccc(C)cc3)cs2)nnc1-c1ccccc1`, the inhibition is reported as 29%. For `Cc1noc(C)c1CSCC(=O)OCC(=O)NC1CCCCC1`, the inhibition was 1.1%. For `CC[N+](CC)(CCO)CCCN1C(=O)C2CC=C(Cl)CC2C1=O` (configuration not stated), the inhibition was 1.4%. `Cc1ccc(OCC(=O)c2cc(C)c(C)cc2C)c([N+](=O)[O-])n1` showed an inhibition of 12.2%. `Cc1ccc(C)c(-n2c(-c3ccc4c(c3)OCO4)n[nH]c2=S)c1` gave an inhibition of 13.9%. `CC(=O)CSc1nnc(Cc2ccc([N+](=O)[O-])cc2)o1` showed an inhibition of 9.2%. `Cc1cc(C(=O)COC(=O)c2ccc[nH]c2=O)c(C)n1-c1ccc(F)cc1` showed an inhibition of -12.8%. `Cn1[nH]c(=O)c(Cl)c(Cl)c1=O` showed an inhibition of 10.7%. Work on `Cc1ccc(C2CC(c3cccs3)=NN2C(=O)CCl)cc1` (configuration not stated) yielded an inhibition of 37.3%. With `CCOC(=O)c1sc2cccc(Cl)c2c1N` the inhibition was 10.6%. `CCCN(CCC)CC(O)COc1ccc2c(c1)OCO2` (configuration not stated) gave an inhibition of 4.6%. Work on `COc1ccc(NC(=O)CS(=O)(=O)c2cn(CC(=O)N3CCCC3)c3ccccc23)c(OC)c1` yielded an inhibition of -10.2%. `CN(C)S(=O)(=O)c1cccc(NC(=O)c2ccncc2)c1` showed an inhibition of 12.4%. `CCOc1ccc(CN(C)CC(=O)Nc2cc(OC)c([N+](=O)[O-])cc2C)cc1` gave an inhibition of -8%. `Cc1ccc2cccc(OCC(=O)c3cc(C)n(Cc4ccco4)c3C)c2n1` gave an inhibition of -10.4%. Work on `CC(=O)c1ccc(O)c(CC=C(C)C)c1` yielded an inhibition of 34.2%. In the case of `Cc1ccc(C(=O)OCc2cc3ccccc3[nH]c2=O)cc1`, the inhibition is reported as 3.6%. `O=C(Nc1cccc(Cl)c1)c1ccc2c(c1)OCCO2` showed an inhibition of -169%. Molecule `CC1=CC(=C2C(=O)c3ccccc3C2=O)C=C(C)O1` has an inhibition of -31.6%. Work on `O=C(Nc1cnc2ccccc2c1)c1ccncc1` yielded an inhibition of -72%. `O=S(=O)(c1ccc(F)cc1)N1CCN(Cc2ccccn2)CC1` showed an inhibition of 8.3%. `CCOc1cccc(-c2nnc3sc(C4CCCCC4)nn23)c1` gave an inhibition of 20.8%. Molecule `Cn1c(=O)[nH]c(=O)c2c1nc(NCc1ccccc1)n2Cc1ccc(F)cc1` has an inhibition of 16%. In the case of `COc1ccccc1C(C)NCC(=O)Nc1c(F)cccc1F` (configuration not stated), the inhibition is reported as 5.5%. For `CN(C)C(=O)C(OC(=O)c1ccc2c(c1)CCCC2)c1ccccc1` (configuration not stated), the inhibition was 90.9% (active). With `Fc1ccc2[nH]c3c(N4CCN(Cc5ccc6c(c5)OCO6)CC4)ncnc3c2c1` the inhibition was 55.3% (active). For `CC(C)(C)NS(=O)(=O)CC12CCC(CC1=O)C2(C)C` (configuration not stated), the inhibition was 50.9% (active). For `CC(C)NC(=O)NC(=O)COC(=O)c1c2c(nc3ccccc13)CCC2`, the inhibition was 51.1% (active). `O=C(N/N=C/c1cccc(O)c1)c1ccc(COc2ccc3c(c2)CCC3)o1` showed an inhibition of -30.7%. For `Nc1cc(=O)[nH]c(SCc2ccc(Cl)cc2Cl)n1`, the inhibition was 58.1% (active). In the case of `O=C(NC(=S)Nc1nc2c(s1)CCCC2)c1ccccc1`, the inhibition is reported as -7.3%. In the case of `CCCCC1=CC2=CC(=O)C(C)(OC(=O)CC)C(=O)C2=CN1C1CCCC1` (configuration not stated), the inhibition is reported as 33.3%. `Cc1nnc(SCC(=O)Nc2cccc([N+](=O)[O-])c2)n1CC1CCCO1` (configuration not stated) showed an inhibition of 2.2%. In the case of `Nc1nnc(COc2ccccc2)s1`, the inhibition is reported as -4.5%. For `Cc1ccc(C2=NN(C(=O)CCl)C(c3ccco3)C2)o1` (configuration not stated), the inhibition was -44.2%. `C=CCn1c(-c2cccn(Cc3cccc(Cl)c3)c2=O)n[nH]c1=S` gave an inhibition of 12.9%. With `COc1ccccc1-n1c(-c2ccccc2)c[n+]2c1CCc1ccccc1-2` the inhibition was 49% and 41.3%. In the case of `N#Cc1ccccc1COc1ccc(/C=C/C(=O)O)cc1`, the inhibition is reported as 64.4% (active). With `O=C(COC(=O)c1ccc(Br)cc1)NC1CCCC1` the inhibition was 10.3%. For `CCOC(=O)c1c(-c2ccc(C)cc2)csc1NC(=O)CCSc1nnc2ccccn12`, the inhibition was 53.9% (active). Molecule `COc1cccc(/C=N/NC(=O)c2nnn(-c3nonc3N)c2C(C)C)c1` has an inhibition of 26.6%. With `NC(=O)c1cnn(-c2cc(Oc3ccccc3)ncn2)c1N` the inhibition was -54.7%. Work on `COc1ccccc1COc1ccc2c(C)c(CC(=O)O)c(=O)oc2c1C` yielded an inhibition of 10.3%. `CN(Cc1ccccc1)c1ncnc2ccc(Br)cc12` showed an inhibition of 20.7%. Work on `Cc1cc2c(c(=O)o1)C(C(C)C)C(C#N)=C(N)O2` (configuration not stated) yielded an inhibition of 6.9%. Molecule `Cc1ccc(S(=O)(=O)N/N=C\c2ccc([N+](=O)[O-])o2)cc1C` has an inhibition of 33.4%.
